Bioassay records: PubChem, Broad Institute
BL2 CD40 inh: CD40 pathway inhibition in BL2 cells; inhibition, % at 10 µM; 83,000 compounds, 0.94% hits; BL2 NF-kB luciferase reporter, CD40L-induced, 4 h; AID 1053188;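 active means mean inhibition of at least 50% with a set share of replicates also reaching that level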;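 further: 0% = neutral control wells and 100% = IKK inhibitor VII at 50 µM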
An asterisk follows results filed as active; ! = a repeat was not active; [ ] = dose if it differs, or a comment. Shown is part of a subset that was picked to be rich in hits.

SMILES | BL2 CD40 inh
Cc1ccc(NC(=O)CNC(=O)c2ccc(C)s2)nc1 | -15
CNC[C@H]1Oc2c(N)cccc2C(=O)N(C)C[C@H]1C | 0
CNC[C@H]1Oc2ccc(N(C)C)cc2CC(=O)N(C)C[C@H]1C | -4
COc1ccc(C(=O)COC(=O)c2cccs2)cc1 | 81*
Cc1oc(-c2nc3ccccc3n2C)cc1C(=O)c1ccccc1 | 62*
CN1CCN(C(=O)C[C@H]2CC[C@@H]3[C@H](COC[C@@H](O)CN3C(=O)Nc3ccc4c(c3)OCO4)O2)CC1 | -1[25 µM]
C/C=C/c1ccc([C@H]2[C@@H](CO)N(Cc3ccccn3)[C@@H]2CNC(C)=O)cc1 | 4
O=C(C1CC1)N1C[C@@H]2N[C@H](C1)C2c1ccc(-c2ccccc2F)cc1 (stereo partly drawn) | 83*!
CCOC(=O)c1cc2c(ccn2C)n1Cc1ccc(Cl)cc1 | 10
COc1ccc(S(=O)(=O)Nc2ccc3c(c2)C(=O)N([C@@H](C)CO)C[C@@H](C)[C@@H](CN(C)C(=O)Nc2c(C)noc2C)OCCCC[C@@H](C)O3)cc1 | -2[25 µM]
O=C(C1CCCC1)N1CC[C@@H]2[C@H](CO)Nc3ccc(C4=CCCCC4)cc3[C@@H]21 | 26
COc1ccc(CC2C(=O)NC(C)C(=O)N(C)C3Cc4ccc(cc4)Oc4cc(ccc4O)CC(C(=O)NC(C)C(=O)NC(C)C(=O)N2C)N(C)C3=O)cc1 (stereo not drawn) | 67*
N#Cc1cccc(-c2ccc3c(c2)[C@@H]2[C@@H](CCN2C(=O)CN2CCOCC2)[C@H](CO)N3)c1 | -12[25 µM]
CC1(C)CC(=Cc2ccccc2[N+](=O)[O-])C(=O)c2ccccc21 | -21
CSc1ccc2c(c1)N(CCC1CCCCN1C)c1ccccc1S2 (stereo not drawn) | 74*
Cc1ccc(-n2cnnn2)c2cccnc12 | 2
CO[C@@H](CN(C)Cc1ccc2c(c1)OCO2)[C@@H](C)CN(C(=O)Nc1ccc(F)cc1)[C@@H](C)CO | 3[25 µM]
Cc1cccc(-c2ccc(C3[C@@H]4CN(C(=O)Nc5ccccc5)C[C@H]3N4)cc2)c1 (stereo partly drawn) | 0
CCC(=O)N1[C@@H]2c3cccc(=O)n3C[C@H]1[C@H](CO)[C@H]2C(=O)N1CCCCC1 | -4[25 µM]
CCOC(=O)c1ccc(NS(C)(=O)=O)cc1 | -3
CC1CCN(S(=O)(=O)c2ccc3c(c2)oc(=O)n3C)CC1 | 8
CN1CCCCN2[C@H](C1)[C@@H](c1ccc(-c3ccc(F)cc3)cc1)[C@@H]2CO | 5[25 µM]
Cc1ccc(NC(=O)c2ccc3c(c2)NC(=O)CS3)nc1 | -23
C[C@@H]1CCCCO[C@@H](CN(C)CC2CCCCC2)[C@@H](C)CN([C@@H](C)CO)C(=O)c2cc(NC(=O)Nc3ccc(C(F)(F)F)cc3)ccc2O1 | 97*[25 µM]
COc1ccc(C(=O)Nc2ccc(N3CCOCC3)cc2)cc1S(=O)(=O)N1CCCC1 | -9
SMILES | BL2 CD40 inh
O=C(CN1C(=O)c2ccccc2S1(=O)=O)c1ccc2c(c1)OCCO2 | 95*
CCOC(=O)c1cc2c(ccn2C)n1CC(=O)N(C)C | 2
O=C(O)CCC(=O)Nc1ccc(Br)c(Cl)c1 | 36*
N#C[C@@H]1[C@@H](c2ccccc2-c2ccccc2)[C@H](CO)N1C(=O)NC1CCCC1 | 40[25 µM]
Cc1ccc(-c2nnc(-c3ccc4c(c3)OCO4)o2)cc1 | -65
C[C@@H]1CCCCO[C@@H](CN(C)Cc2ccc(C(F)(F)F)cc2)[C@H](C)CN([C@@H](C)CO)C(=O)c2cc(NC(=O)Nc3cccc4ccccc34)ccc2O1 | 10[25 µM]
Cc1cccc(S(=O)(=O)N2C[C@@H]3[C@H](c4ccccc42)[C@@H](CO)N3C(=O)CC2CC2)c1 | 22[25 µM]
COc1ccccc1NC(=O)c1ccccc1NC(=O)c1ccccn1 | 1
COc1ccccc1CNC(=O)C[C@H]1C[C@H]2c3cc(NC(=O)Nc4ccccc4F)ccc3O[C@H]2[C@H](CO)O1 | 5[25 µM]
O=C(OCC(=O)N1CCN(c2ccccc2)CC1)c1cccs1 | -44
